Values joined by “and” are separate entries in the source; they are usually repeats but may differ in a detail not shown here. Identical values can stand only once. Records with an inconclusive call do not appear. Where a structure was tested more than once in an assay, its records may differ in their call. Active and inactive are the calls of the source. The calls were made as follows, unless noted: active = hit-call score of the fitted dose curve at least 0.9, where 1 is the maximum; inactive = score below 0.9.
Tests used:
[1] = BSK_LPS_PGE2: BioMAP Diversity Plus: LPS Assay for Prostaglandin E2 (PGE2) Biomarker Activity (AID 2283082); conditions: primary human HUVEC with PBMC; actives raise or lower the signal;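 as to AC50: secreted prostaglandin E2 measured by ELISA in LPS-stimulated co-culture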
How it was run: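 LPS-activated HUVEC/PBMC co-culture; cmpd dosed, 24 h; PGE2 by ELISA; bidirectional fit vs DMSO; SRB (0.1%, TCA-fixed, 560 nm) in parallel plates for overt cytotox.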

[2] = read-out: Macrophage colony-stimulating factor (MCSF), CSF1 (gene 1435); assay: BSK_LPS_MCSF: BioMAP Diversity Plus: LPS Assay for Macrophage colony-stimulating factor (MCSF) Biomarker Activity (AID 2283083); conditions: primary human HUVEC with PBMC; actives raise or lower the signal
How it was run: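 Compound is added to a human vascular primary co-culture of umbilical vein endothelium and blood mononuclear cells. After 24 h, M-CSF is quantified by ELISA. Signal changes are fitted in both directions against DMSO.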

[3] = read-out: Tissue Factor, F3 (gene 2152); assay: BSK_LPS_TissueFactor: BioMAP Diversity Plus: LPS Assay for Tissue Factor Biomarker Activity (AID 2283084); conditions: primary human HUVEC with PBMC; actives raise or lower the signal
How it was run: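 In this co-culture system of umbilical vein endothelium with PBMC, stimulated with LPS, cell-surface CD142 is detected by ELISA at 24 h. Endpoint values derive from bidirectional fitting, DMSO serving as baseline.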

[4] = read-out: Tumor necrosis factor (Homo sapiens) (UniProt P01375); assay: BSK_LPS_TNFa: BioMAP Diversity Plus: LPS Assay for Tumour Necrosis Factor alpha (TNFa) Biomarker Activity (AID 2283085); conditions: primary human HUVEC with PBMC; actives raise or lower the signal
How it was run: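 Read-out is ELISA of TNFa in primary human endothelial cell–PBMC co-cultures at 24 h after compound. Activity in either direction was fitted against DMSO.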

[5] = read-out: Vascular cell adhesion molecule 1 (VCAM1), VCAM1 (gene 7412); assay: BSK_LPS_VCAM1: BioMAP Diversity Plus: LPS Assay for Vascular cell adhesion molecule 1 (VCAM1) Biomarker Activity (AID 2283086); conditions: primary human HUVEC with PBMC; actives raise or lower the signal
How it was run: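 HUVEC + PBMC co-culture, LPS system; compound 24 h; VCAM-1 by ELISA; bidirectional fit vs DMSO control; parallel SRB (0.1%, TCA-fixed, 560 nm) for cytotoxicity.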

[6] = read-out: CD38, CD38 (gene 952); assay: BSK_SAg_CD38: BioMAP Diversity Plus: SAg Assay for CD38 Biomarker Activity (AID 2283087); conditions: primary human HUVEC with PBMC; actives raise or lower the signal
How it was run: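 Human HUVEC plus PBMC co-culture stimulated with superantigen; CD38 measured by ELISA 24 h after chemical dosing. Fluorescence read-out, bidirectional fit against DMSO; cytotoxicity tracked in parallel by SRB and Alamar Blue.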

[7] = read-out: CD40, CD40 (gene 958); assay: BSK_SAg_CD40: BioMAP Diversity Plus: SAg Assay for CD40 Biomarker Activity (AID 2283088); conditions: primary human HUVEC with PBMC; actives raise or lower the signal
How it was run: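 Fluorescence ELISA read-out of CD40 from umbilical vein endothelium plus peripheral blood mononuclear cells, sampled 24 h after dosing. Values come from bidirectional curve fitting with DMSO as baseline.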

[8] = read-out: Monocyte Chemoattractant Protein-1 (MCP1), CCL2 (gene 6347); assay: BSK_SAg_MCP1: BioMAP Diversity Plus: SAg Assay for Monocyte Chemoattractant Protein-1 (MCP1) Biomarker Activity (AID 2283090); conditions: primary human HUVEC with PBMC; actives raise or lower the signal
How it was run: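 MCP-1 levels in the endothelial–PBMC SAg co-culture were quantified by ELISA at 24 h post-dosing; both increases and decreases versus DMSO scored. Cytotoxicity monitored by SRB total protein in parallel cultures.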

[9] = read-out: E-selectin (Homo sapiens) (UniProt P16581); assay: BSK_SAg_Eselectin: BioMAP Diversity Plus: SAg Assay for Eselectin Biomarker Activity (AID 2283091); conditions: primary human HUVEC with PBMC; actives raise or lower the signal
How it was run: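 Primary human endothelial cells and peripheral blood mononuclear cells were co-cultured and exposed to chemical for 24 hours. E-selectin levels were then quantified by ELISA, with bidirectional curve fitting normalised to DMSO controls.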

[10] = read-out: Monokine induced gamma interferon (MIG), CXCL9 (gene 4283); assay: BSK_SAg_MIG: BioMAP Diversity Plus: SAg Assay for Monokine induced gamma interferon (MIG) Biomarker Activity (AID 2283092); conditions: primary human HUVEC with PBMC; actives raise or lower the signal
How it was run: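 Values reflect bidirectional fitting of ELISA-measured MIG against DMSO vehicle, taken 24 h after dosing of a co-culture of human umbilical vein endothelial cells and peripheral blood mononuclear cells.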

[11] = BSK_SAg_PBMCCytotoxicity: PBMC Cytotoxicity Assessment in the BioMAP Diversity Plus: SAg Assay (AID 2283093); conditions: primary human HUVEC with PBMC;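 also: PBMC viability measured as Alamar Blue reduction fluorescence at 546/580 nm; fitted both ways against DMSO so a hit may be loss or gain of signal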;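 as to AC50: PBMC superantigen activated with SEB plus TSST-1 one hour after compound addition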
How it was run: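 HUVEC/PBMC co-culture; PBMC exposed to chemical 1 h before SEB and TSST-1 activation (20 ng/mL each), incubated 90 h, then Alamar Blue 6 h, fluorescence 546/580 nm. Bidirectional fit versus DMSO baseline.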

[12] = read-out: Interleukin-8 (IL8), CXCL8 (gene 3576); assay: BSK_SAg_IL8: BioMAP Diversity Plus: SAg Assay for Interleukin-8 (IL8) Biomarker Activity (AID 2283094); conditions: primary human HUVEC with PBMC; actives raise or lower the signal
How it was run: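 ELISA read-out of IL-8 in a primary human vascular co-culture (umbilical vein endothelium plus PBMC), taken 24 h after compound addition. Values derive from bidirectional fits against DMSO negative controls.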

[13] = BSK_SAg_Proliferation: Cell Proliferation Assessment in the BioMAP Diversity Plus: SAg Assay (AID 2283095); conditions: primary human HUVEC with PBMC;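 also: relative cell number as total protein by SRB absorbance in sub-confluent culture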
How it was run: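 Cells (endothelium plus PBMC, human primary) were dosed with chemical, cultured 96 h, fixed in 10% TCA and stained with 0.1% SRB. Absorbance at 560 nm gave relative protein, fitted bidirectionally relative to DMSO.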

[14] = BSK_SAg_SRB: Viability Assessment in the BioMAP Diversity Plus: SAg Assay (AID 2283096); conditions: primary human HUVEC with PBMC;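 also: cells read one day after compound addition; hits may be either gain or loss of signal compared with DMSO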
How it was run: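 Human umbilical vein endothelial cells co-cultured with PBMC, read 24 h after compound dosing. Total protein measured by sulforhodamine B staining (0.1% SRB after 10% TCA fixation, absorbance 560 nm); bidirectional fit versus DMSO baseline.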

[15] = biological target: human CYP19A1, CYP19A1 (gene 1588) (UniProt P11511); assay: NVS_ADME_hCYP19A1: NovaScreen (NVS) CYP450-related Enzyme Activity (ADME) Assay for human CYP19A1 (AID 2283098; active = hit-call score of the fitted dose curve at least 0.9, where 1 is the maximum)
human CYP19A1, CYP19A1 (gene 1588), sequence (P11511 whole entry, looked up): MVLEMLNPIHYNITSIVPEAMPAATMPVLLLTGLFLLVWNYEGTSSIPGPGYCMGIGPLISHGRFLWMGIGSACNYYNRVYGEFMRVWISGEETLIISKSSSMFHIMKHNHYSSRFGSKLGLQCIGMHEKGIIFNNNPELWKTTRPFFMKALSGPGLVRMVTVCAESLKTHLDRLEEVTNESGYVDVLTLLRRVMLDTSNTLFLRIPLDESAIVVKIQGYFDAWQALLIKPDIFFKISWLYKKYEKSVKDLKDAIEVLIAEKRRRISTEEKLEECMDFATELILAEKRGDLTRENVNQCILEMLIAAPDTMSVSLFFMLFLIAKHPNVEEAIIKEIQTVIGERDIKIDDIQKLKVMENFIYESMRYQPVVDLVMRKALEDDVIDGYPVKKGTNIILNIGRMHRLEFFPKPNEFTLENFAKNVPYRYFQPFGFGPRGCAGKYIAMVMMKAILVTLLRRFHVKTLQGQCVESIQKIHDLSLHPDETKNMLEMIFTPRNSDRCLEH
How it was run: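 Recombinant enzyme in a cell-free format, read 0.5 h after dosing by fluorescence from a fluorogenic substrate. Loss of signal was fitted against acetonitrile as baseline. Primary screen in duplicate at 10 uM, actives then tested in concentration series.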

[16] = read-out: CD69, CD69 (gene 969); assay: BSK_SAg_CD69: BioMAP Diversity Plus: SAg Assay for CD69 Biomarker Activity (AID 2283089); conditions: primary human HUVEC with PBMC; actives raise or lower the signal;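 as to AC50: cell surface CD69 protein quantified by ELISA with fluorescence detection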
How it was run: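 Values derive from bidirectional fitting relative to DMSO vehicle. Cells: umbilical vein endothelium plus peripheral blood mononuclear cells, treated 24 h before fluorescent ELISA for CD69.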

[17] = biological target: human CYP2A6, CYP2A6 (gene 1548) (UniProt P11509); assay: NVS_ADME_hCYP2A6: NovaScreen (NVS) CYP450-related Enzyme Activity (ADME) Assay for human CYP2A6 (AID 2283099; active = hit-call score of the fitted dose curve at least 0.9, where 1 is the maximum)
human CYP2A6, CYP2A6 (gene 1548), sequence (P11509 whole entry, looked up): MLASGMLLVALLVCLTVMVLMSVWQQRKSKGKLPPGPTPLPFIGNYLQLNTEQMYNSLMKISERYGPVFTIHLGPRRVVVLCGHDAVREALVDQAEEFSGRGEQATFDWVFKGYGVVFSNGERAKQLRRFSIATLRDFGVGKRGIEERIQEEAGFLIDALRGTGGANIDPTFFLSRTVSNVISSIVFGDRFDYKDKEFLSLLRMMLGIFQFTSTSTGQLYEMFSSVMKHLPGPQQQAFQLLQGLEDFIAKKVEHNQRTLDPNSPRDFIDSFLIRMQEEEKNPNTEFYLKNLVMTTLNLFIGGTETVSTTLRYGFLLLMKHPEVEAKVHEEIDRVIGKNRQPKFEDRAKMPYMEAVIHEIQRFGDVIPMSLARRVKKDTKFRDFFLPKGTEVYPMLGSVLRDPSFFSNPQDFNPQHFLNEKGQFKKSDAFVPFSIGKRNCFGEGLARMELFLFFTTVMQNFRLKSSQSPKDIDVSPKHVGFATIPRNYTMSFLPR
How it was run: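 Recombinant human CYP2A6 from insect cells was incubated with chemical for 0.5 h and activity read by fluorescence. Single-concentration duplicates at 10 uM preceded concentration-response testing to 20 uM, with activity referenced to acetonitrile.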

[18] = biological target: human CYP2B6, CYP2B6 (gene 1555) (UniProt P20813); assay: NVS_ADME_hCYP2B6: NovaScreen (NVS) CYP450-related Enzyme Activity (ADME) Assay for human CYP2B6 (AID 2283101; active = hit-call score of the fitted dose curve at least 0.9, where 1 is the maximum)
human CYP2B6, CYP2B6 (gene 1555), sequence (P20813 whole entry, looked up): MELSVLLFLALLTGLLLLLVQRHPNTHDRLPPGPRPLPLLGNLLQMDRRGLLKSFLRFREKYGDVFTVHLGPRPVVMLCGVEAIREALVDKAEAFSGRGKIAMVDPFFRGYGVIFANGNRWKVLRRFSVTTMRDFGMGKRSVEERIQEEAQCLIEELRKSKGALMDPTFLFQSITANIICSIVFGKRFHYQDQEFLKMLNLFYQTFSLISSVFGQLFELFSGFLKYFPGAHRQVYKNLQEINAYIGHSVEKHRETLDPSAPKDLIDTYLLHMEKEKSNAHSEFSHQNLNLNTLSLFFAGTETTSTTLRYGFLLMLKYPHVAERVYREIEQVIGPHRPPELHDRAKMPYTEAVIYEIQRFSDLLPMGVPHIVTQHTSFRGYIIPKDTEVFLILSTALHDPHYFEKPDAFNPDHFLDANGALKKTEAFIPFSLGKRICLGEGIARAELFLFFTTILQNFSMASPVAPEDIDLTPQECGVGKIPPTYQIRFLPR
How it was run: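 Compounds were first screened in duplicate at 10 uM against recombinant enzyme, with the fluorescent product measured after 1 hour. Active compounds were retested over a concentration series. Loss of fluorescence versus acetonitrile control was scored as reduced enzyme activity.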

[19] = biological target: human CYP1A1, CYP1A1 (gene 1543) (UniProt P04798); assay: NVS_ADME_hCYP1A1: NovaScreen (NVS) CYP450-related Enzyme Activity (ADME) Assay for human CYP1A1 (AID 2283100; active = hit-call score of the fitted dose curve at least 0.9, where 1 is the maximum)
human CYP1A1, CYP1A1 (gene 1543), sequence (P04798 whole entry, looked up): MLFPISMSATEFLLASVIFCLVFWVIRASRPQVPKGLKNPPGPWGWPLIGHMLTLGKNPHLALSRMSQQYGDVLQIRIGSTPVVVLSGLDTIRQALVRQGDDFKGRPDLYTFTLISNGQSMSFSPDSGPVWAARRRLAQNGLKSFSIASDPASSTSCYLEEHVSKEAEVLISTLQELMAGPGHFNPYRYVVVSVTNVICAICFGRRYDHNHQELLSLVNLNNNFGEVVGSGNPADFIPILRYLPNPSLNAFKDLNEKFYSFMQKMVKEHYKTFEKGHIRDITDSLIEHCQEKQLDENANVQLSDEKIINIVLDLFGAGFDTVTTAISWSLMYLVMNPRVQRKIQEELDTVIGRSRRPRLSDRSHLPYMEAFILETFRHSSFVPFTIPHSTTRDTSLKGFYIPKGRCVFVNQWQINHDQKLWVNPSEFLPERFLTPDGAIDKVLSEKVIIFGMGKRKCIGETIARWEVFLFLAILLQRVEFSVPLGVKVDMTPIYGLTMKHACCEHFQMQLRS
How it was run: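 Compounds first went through duplicate single-concentration testing at 10 uM against purified CYP1A1. Those passing a threshold such as 30% inhibition entered singleton dose-response, highest concentration 20 uM. Signal was fluorescence measured after 1 hour.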

[20] = biological target: human CYP1A2, CYP1A2 (gene 1544) (UniProt P05177); assay: NVS_ADME_hCYP1A2: NovaScreen (NVS) CYP450-related Enzyme Activity (ADME) Assay for human CYP1A2 (AID 2283102; active = hit-call score of the fitted dose curve at least 0.9, where 1 is the maximum;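 also: fluorescence from turnover of a fluorogenic substrate by recombinant insect-cell CYP1A2; potency for inhibition since loss of fluorescence marks reduced CYP1A2 activity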)
human CYP1A2, CYP1A2 (gene 1544), sequence (P05177 whole entry, looked up): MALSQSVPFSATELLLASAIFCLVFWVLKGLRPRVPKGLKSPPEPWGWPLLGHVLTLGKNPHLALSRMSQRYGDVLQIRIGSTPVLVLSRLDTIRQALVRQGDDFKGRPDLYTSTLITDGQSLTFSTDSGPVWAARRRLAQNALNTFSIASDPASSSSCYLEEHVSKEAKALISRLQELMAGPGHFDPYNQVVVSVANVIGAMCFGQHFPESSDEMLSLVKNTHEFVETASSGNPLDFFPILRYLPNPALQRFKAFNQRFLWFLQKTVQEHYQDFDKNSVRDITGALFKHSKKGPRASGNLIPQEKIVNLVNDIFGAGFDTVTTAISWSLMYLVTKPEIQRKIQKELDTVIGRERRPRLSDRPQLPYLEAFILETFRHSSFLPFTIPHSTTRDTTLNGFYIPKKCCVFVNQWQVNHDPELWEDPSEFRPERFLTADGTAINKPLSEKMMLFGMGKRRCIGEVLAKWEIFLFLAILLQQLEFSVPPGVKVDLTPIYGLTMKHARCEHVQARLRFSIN
How it was run: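 Compounds were tested at 10 uM in duplicate against recombinant CYP1A2 produced in insect cells. Enzyme activity was measured by fluorescence 0.5 h after dosing, with loss of signal versus acetonitrile control. Active compounds were re-tested in concentration series.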

Measured: AC50

Tumor necrosis factor (Homo sapiens), sequence (P01375 whole entry, looked up): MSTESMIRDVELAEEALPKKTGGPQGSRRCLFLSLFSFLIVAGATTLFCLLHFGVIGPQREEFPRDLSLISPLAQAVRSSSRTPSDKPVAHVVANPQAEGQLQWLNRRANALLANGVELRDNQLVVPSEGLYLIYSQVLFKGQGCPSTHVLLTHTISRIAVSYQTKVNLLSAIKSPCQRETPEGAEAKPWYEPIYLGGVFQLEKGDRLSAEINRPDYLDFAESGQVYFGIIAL
E-selectin (Homo sapiens), sequence (P16581 whole entry, looked up): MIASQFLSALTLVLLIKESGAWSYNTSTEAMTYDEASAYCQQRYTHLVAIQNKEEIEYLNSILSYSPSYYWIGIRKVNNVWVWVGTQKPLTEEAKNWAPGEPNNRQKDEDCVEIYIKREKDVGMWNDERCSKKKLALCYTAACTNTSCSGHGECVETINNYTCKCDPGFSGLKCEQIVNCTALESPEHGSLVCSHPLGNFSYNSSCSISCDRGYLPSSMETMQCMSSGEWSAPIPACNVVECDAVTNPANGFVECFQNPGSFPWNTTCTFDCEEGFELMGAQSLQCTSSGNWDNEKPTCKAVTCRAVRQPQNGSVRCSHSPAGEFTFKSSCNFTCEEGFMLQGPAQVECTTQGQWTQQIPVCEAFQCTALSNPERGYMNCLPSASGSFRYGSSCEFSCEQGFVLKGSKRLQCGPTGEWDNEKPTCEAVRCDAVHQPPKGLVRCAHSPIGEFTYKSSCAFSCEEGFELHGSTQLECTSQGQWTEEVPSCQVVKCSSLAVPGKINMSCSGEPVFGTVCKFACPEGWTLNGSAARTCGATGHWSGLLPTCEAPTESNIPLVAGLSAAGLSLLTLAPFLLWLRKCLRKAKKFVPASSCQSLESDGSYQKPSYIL

C=C(C)C(=O)OCCC(F)(F)C(F)(F)C(F)(F)C(F)(F)C(F)(F)C(F)(F)F
active: [13] 11.2 µM
inactive: [1] | [2] | [3] | [4] | [5] | [6] | [7] | [8] | [9] | [10] | [11] | [12] | [13] | [14] | [15]

Cc1cc(C)c(O)c(C)c1
active: [1] 2.97 µM | [4] 0.352 µM
not listed: [15] | [17] | [18] | [19] | [20]
inactive: all other assays above

OCCC(F)(F)C(F)(F)C(F)(F)C(F)(F)C(F)(F)C(F)(F)F
inactive: [1] | [2] | [3] | [4] | [5] | [6] | [7] | [8] | [9] | [10] | [11] | [12] | [13] | [14]
active: [2] 46.8 µM | [5] 48.9 µM | [6] 50.4 µM | [7] 56.3 µM | [9] 54.9 µM | [10] 53.2 µM | [11] 47.7 µM and 55.7 µM | [12] 46.1 µM | [13] 49.8 µM and 50.9 µM | [14] 53.1 µM

CCc1ccc(CCOc2ccc(CC3SC(=O)NC3=O)cc2)nc1 (centres undefined)
active: [13] 7.06 µM
not listed: [15] | [17] | [18] | [19] | [20]
inactive: all other assays above

CCC(=C(c1ccc(O)cc1)c1ccc(OCCN(C)C)cc1)c1ccccc1
active: [1] 19.8 µM | [2] 7.5 µM | [3] 13 µM | [4] 13.6 µM | [5] 12.6 µM | [6] 8.38 µM | [7] 11.1 µM | [16] 9.48 µM | [8] 11.1 µM | [9] 18.7 µM | [10] 13.2 µM | [11] 7.32 µM | [12] 10.2 µM | [13] 5.91 µM | [14] 8.31 µM

O=[N+]([O-])c1ccc(O)cc1
not listed: [15] | [19] | [20]
inactive: all other assays above

NC(=O)N(O)[C@@H]1C=C[C@H](Oc2cccc(Oc3ccc(F)cc3)c2)C1
active: [1] 8.49 µM | [6] 26.3 µM | [13] 20 µM
not listed: [15] | [17] | [18] | [19] | [20]
inactive: all other assays above

COc1ccc([N+](=O)[O-])cc1N
active: [17] 5.77 µM
not listed: [15] | [19] | [20]
inactive: all other assays above

Oc1cc2ccccc2c2ccccc12
inactive: [17]
active: [1] 3.34 µM | [2] 7.85 µM | [3] 9.95 µM | [4] 11.6 µM | [5] 9.03 µM | [6] 10 µM | [7] 9.94 µM | [16] 8.99 µM | [8] 7.84 µM | [9] 8.61 µM | [10] 10.8 µM | [11] 3.93 µM | [12] 9.87 µM | [13] 3.62 µM | [14] 9.94 µM | [19] 5.31 µM | [18] 1.31 µM | [20] 0.0278 µM

NCC(F)(F)C(F)(F)C(F)(F)C(F)(F)C(F)(F)C(F)(F)C(F)(F)F
active: [11] 47.2 µM | [13] 43.6 µM
inactive: [1] | [2] | [3] | [4] | [5] | [6] | [7] | [8] | [9] | [10] | [11] | [12] | [13] | [14]
